Among the test systems are NCI-H23 lung; NCI-H226 lung; NCI-H322M lung; HOP-62 NSCLC; NCI-H460 lung; HOP-92 NSCLC; NCI-H522 lung; A549/ATCC NSCLC; 786-0 renal; COLO 205 colon; DU-145 prostate; K-562 leukemia; MALME-3M melanoma; MDA-MB-231 breast; RXF 393 renal; SF-268 CNS; SF-295 CNS; SF-539 CNS; UACC-257 melanoma; M14 melanoma.
Common to all, as to experiment: NCI-60 one-dose screen, 48 h (100 = growth as untreated, 0 = no growth, -100 = all killed)
Details in all cases: 10 µM unless noted

About 83,000 compounds went through this panel and 20% of them were active in at least one assay; those are over-represented in the sample as a whole.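 Single-concentration screen, 48 h exposure, 96-well plates. Endpoint: percent growth. Below 10 = active.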 Unmarked numbers belong to inactive results. Calls of active or inactive are those of the source.

`CCCN1CC(c2ccc(OC)c(OC)c2)=C(c2cn(C(=O)OCC)c3ccccc23)C1=O`: the growth with NCI-H23 lung is 65.8%; in the assay with NCI-H226 lung it was 76.8%; with NCI-H322M lung, 90.6%; in the assay with HOP-62 NSCLC, 45.9%; with NCI-H460 lung, 37.1%; with HOP-92 NSCLC, 26.2%. The growth is 24% in the assay on NCI-H522 lung; 46.3% with A549/ATCC NSCLC; 54.6% with 786-0 renal; 41.7% with COLO 205 colon; 71.9% in the assay with DU-145 prostate; 13.3% in the assay with K-562 leukemia. Further, the growth in the assay on MALME-3M melanoma is 51.6%; with MDA-MB-231 breast, 43.3%; with RXF 393 renal it was -0.611% (active); in the assay with SF-268 CNS it was 58.2%; in the assay with SF-295 CNS, 32.4%; in the assay with SF-539 CNS, 28.1%. The growth with UACC-257 melanoma was 90.1%; in the assay on M14 melanoma, 70.4%.

With `CCCCC(CCCCCC(CCCC)C1NC(C)Cc2cc(OC)c(OC)cc21)C1NC(C)Cc2cc(OC)c(OC)cc21` (stereo not given), the growth is -81.4% (active) with NCI-H23 lung; -77.8% (active) in the assay with NCI-H226 lung; -39.4% (active) in the assay with NCI-H322M lung; -97.2% (active) in the assay on HOP-62 NSCLC; -73.8% (active) in the assay on NCI-H460 lung; -57.8% (active) with HOP-92 NSCLC. For the same compound, the growth with NCI-H522 lung is -87.7% (active); in the assay on A549/ATCC NSCLC it was -80.9% (active); in the assay on 786-0 renal, -98.4% (active); in the assay with COLO 205 colon, -96.9% (active); with DU-145 prostate, -100% (active); in the assay on K-562 leukemia, -76.8% (active). Also, the growth with MALME-3M melanoma was -73.4% (active); in the assay with MDA-MB-231 breast, -67.4% (active); in the assay on RXF 393 renal, -89.4% (active); with SF-268 CNS it was -88.6% (active); with SF-295 CNS, -70.7% (active); with SF-539 CNS, -95.8% (active). Besides, the figures for the growth in the assay on UACC-257 melanoma and with M14 melanoma were -80.6% (active) and -90.2% (active), respectively.

With `CCN=Cc1c(O)c(O)c(C(C)C)c2cc(C)c(-c3c(C)cc4c(C(C)C)c(O)c(O)c(C=NCC)c4c3O)c(O)c12`, the growth in the assay with NCI-H23 lung is 24.9%; in the assay on NCI-H226 lung it was 80.4%; in the assay with NCI-H322M lung it was 48.3%; in the assay with HOP-62 NSCLC, 51.3%; with NCI-H460 lung, 26%; in the assay on HOP-92 NSCLC, 16.3%. Further, the growth with NCI-H522 lung is 43.3%; in the assay on A549/ATCC NSCLC, 27.2%; in the assay on 786-0 renal, 72.5%; with COLO 205 colon, 7.89% (active); in the assay with DU-145 prostate, 53%; in the assay with K-562 leukemia, 16.4%. Also, the growth in the assay with MALME-3M melanoma is 75.1%; in the assay on MDA-MB-231 breast it was 50.5%; with RXF 393 renal, 68.2%; in the assay on SF-268 CNS, 44.7%; in the assay on SF-295 CNS, 29.5%; in the assay with SF-539 CNS it was 55.2%. Further, the growth was 85.2% with UACC-257 melanoma and 61.6% with M14 melanoma.

In the case of `COC(=O)[C@]12CCC(C)(C)C[C@H]1C1=CC[C@@H]3[C@@]4(C)C/C(=C/c5cccnc5)C(=O)C(C)(C)[C@@H]4CC[C@@]3(C)[C@]1(C)CC2`, the growth in the assay on NCI-H23 lung was -40.6% [100 µM] (active); in the assay with NCI-H226 lung, -51.7% [100 µM] (active); with NCI-H322M lung, -13.4% [100 µM] (active); with HOP-62 NSCLC, -19.3% [100 µM] (active); in the assay on NCI-H460 lung it was -39.3% [100 µM] (active); in the assay on HOP-92 NSCLC, -61.5% [100 µM] (active). In addition, the growth in the assay with NCI-H522 lung is -72.9% [100 µM] (active); in the assay on A549/ATCC NSCLC, 0.0781% [100 µM] (active); in the assay on 786-0 renal, -29.1% [100 µM] (active); in the assay on COLO 205 colon, -46.2% [100 µM] (active); in the assay on DU-145 prostate it was 7.21% [100 µM] (active); in the assay on K-562 leukemia, 5.39% [100 µM] (active). Moreover, the growth in the assay with MALME-3M melanoma is -79.7% [100 µM] (active); with MDA-MB-231 breast it was -55.7% [100 µM] (active); in the assay with RXF 393 renal, -76.5% [100 µM] (active); with SF-268 CNS it was -5.3% [100 µM] (active); in the assay with SF-295 CNS it was -29.8% [100 µM] (active); in the assay on SF-539 CNS, -76.6% [100 µM] (active). Moreover, the figures for the growth in the assay with UACC-257 melanoma and in the assay with M14 melanoma were -29.2% [100 µM] (active) and -49.8% [100 µM] (active), respectively.

On to `Cn1cc(-c2noc(-c3cn(C)c4ncccc34)n2)c2cc(Cl)ccc21`, for which the growth in the assay on NCI-H23 lung was 91.5%; in the assay on NCI-H226 lung, 115%; in the assay on NCI-H322M lung, 91.2%; with HOP-62 NSCLC, 93.2%; in the assay with NCI-H460 lung it was 88%; in the assay on HOP-92 NSCLC, 135%. In addition, the growth with NCI-H522 lung is 7.71% (active); in the assay on A549/ATCC NSCLC, 79.7%; with 786-0 renal it was 95.4%; in the assay with COLO 205 colon, 91.9%; in the assay with DU-145 prostate, 103%; in the assay with K-562 leukemia it was 87.4%. For the same compound, the growth is 90.7% in the assay with MALME-3M melanoma; 70.4% in the assay with MDA-MB-231 breast; 121% in the assay with RXF 393 renal; 82.9% with SF-268 CNS; 99.2% with SF-295 CNS; 56.6% in the assay with SF-539 CNS. In addition, the growth is 103% in the assay with UACC-257 melanoma and 91.6% with M14 melanoma.

Regarding `CNC(=O)c1cc(Oc2cccc3nc(NC(=O)Nc4cc(C(F)(F)F)cc(C(F)(F)F)c4)ccc23)ccn1`, the growth is 50.8% with NCI-H23 lung; 43.1% in the assay with NCI-H226 lung; 25.5% in the assay with NCI-H322M lung; 6.73% (active) in the assay with HOP-62 NSCLC; 34.9% with NCI-H460 lung; -23.7% (active) in the assay on HOP-92 NSCLC. For the same compound, the growth in the assay on NCI-H522 lung was 24.3%; with A549/ATCC NSCLC, 18.6%; in the assay on 786-0 renal, -35.6% (active); in the assay on COLO 205 colon it was 53.9%; with DU-145 prostate, 45.4%; in the assay on K-562 leukemia, 71.9%. Moreover, the growth with MALME-3M melanoma was 21.3%; in the assay on MDA-MB-231 breast, 23.3%; in the assay with RXF 393 renal, 27.5%; in the assay with SF-268 CNS it was 36.1%; with SF-295 CNS, 30.3%; in the assay with SF-539 CNS, 38.9%. In addition, the growth in the assay on UACC-257 melanoma is 57.7%; in the assay on M14 melanoma it was 35.5%.

Turning to `Cn1cc(-c2nnc(-c3ccccc3)s2)c2cc(Br)cnc21`, the growth in the assay with NCI-H23 lung is 85%; in the assay on NCI-H226 lung, 64%; with NCI-H322M lung, 88.2%; in the assay on HOP-62 NSCLC, 74.3%; with NCI-H460 lung, 95.4%; in the assay on HOP-92 NSCLC, 42.3%. The growth is 89.5% in the assay with NCI-H522 lung; 83.1% in the assay with A549/ATCC NSCLC; 99.6% in the assay on 786-0 renal; 104% in the assay on COLO 205 colon; 92.6% with DU-145 prostate; 70.7% in the assay on K-562 leukemia. In addition, the growth with MALME-3M melanoma was 69.9%; in the assay on MDA-MB-231 breast it was 39.3%; in the assay with RXF 393 renal it was 102%; in the assay with SF-268 CNS, 91.7%; with SF-295 CNS, 95.5%; with SF-539 CNS it was 78.9%. Also, the growth in the assay with UACC-257 melanoma was 100%; in the assay with M14 melanoma it was 101%.

The values are drawn from PubChem BioAssay (NCI).
